Test results from PubChem BioAssay (EPA / NIEHS).
Results filed as inconclusive are left out. Calls of active or inactive are those of the source. How the source made its calls: active means hit-call score of the fitted dose curve at least 0.9, where 1 is the maximum; inconclusive means response in the unintended direction; inactive means score below 0.9.

Assay: ACEA_ER_AUC_viability: ACEA Biosciences xCELLigence Real-Time Cell Analysis on Estrogen Receptor Agonism for Viability (AID 2283782);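 further: continuous compound exposure with impedance area under curve over 80 h; hit means loss of impedance signal meaning reduced cell growth or viability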
Outline: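 T-47D human breast cells in phenol red-free RPMI1640 with 10% charcoal-stripped FBS were dosed with an 8-point 1:4 dilution series from 100 uM top final concentration, in duplicate. Impedance-based growth was followed for 80 h; AUC analysed versus DMSO.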

Q: Which outcome does the source give for `Cn1ccnc1` here?
A: inactive

Q: Which outcome does the source give for `[Cl][Eu]([Cl])[Cl]` here?
A: inactive

Q: With `CC1=CC(C)C(C=O)CC1` (stereo not drawn) as the compound, how does the outcome read?
A: inactive

Q: For `CCCCOC(=O)C(C)CC` (stereo not drawn), which outcome is on record?
A: inactive

Q: With `CC(C)(CO)C(O)C(=O)NCCCO` (stereo not drawn) as the compound, how does the outcome read?
A: inactive

Q: With `OCCCc1ccccc1` as the compound, how does the outcome read?
A: inactive

Q: For `CO[Si](CCCS)(OC)OC`, which outcome is on record?
A: inactive

Q: For `CCCCCCCCCCCCCc1ccccc1`, which outcome is on record?
A: inactive

Q: With `CC1CCC(=O)C1=O` (stereo not drawn) as the compound, how does the AC50 read?
A: 10.3 µM (active)

Q: Which outcome does the source give for `CC(C)c1ccc2ncccc2c1` here?
A: inactive

Q: For `C=CCCCCCCCCO`, which AC50 is on record?
A: 50 µM (active)

Q: For `CC(=O)CCC=C(C)C`, which outcome is on record?
A: inactive

Q: For `CCC(C)C(=O)OCCc1ccccc1` (stereo not drawn), which outcome is on record?
A: inactive

Q: For `CC(=O)C(C)C`, which outcome is on record?
A: inactive

Q: With `CC(=O)CCC1=C(C)CCCC1(C)C` as the compound, how does the AC50 read?
A: 81.5 µM (active)

Q: For `Cc1ccc2c(c1)CCCN2`, which outcome is on record?
A: inactive

Q: For `CCC1(C)C(=O)N(Cl)C(=O)N1Cl` (stereo not drawn), which AC50 is on record?
A: 81.4 µM (active)

Q: With `C=C(C)OC(C)=O` as the compound, how does the outcome read?
A: inactive

Q: With `CC1C(C)(C)C2=C(C(=O)CCC2)C1(C)C` (stereo not drawn) as the compound, how does the outcome read?
A: inactive

Q: With `Cc1cc(=O)[nH]c(=O)[nH]1` as the compound, how does the outcome read?
A: inactive

Q: With `COC(Cc1ccccc1)OC` as the compound, how does the AC50 read?
A: 67 µM (active)

Q: With `CCCCCCCC(=O)OCC` as the compound, how does the outcome read?
A: inactive

Q: Which AC50 does the source give for `c1ccc2sc(SSN3CCOCC3)nc2c1` here?
A: 84.8 µM (active)

Q: Which AC50 does the source give for `CC1=C(O)C(=O)C(C)O1` (stereo not drawn) here?
A: 66.8 µM (active)

Q: For `C=C(C)C1CC=C(C)C(OC(C)=O)C1` (stereo not drawn), which AC50 is on record?
A: 81.5 µM (active)

Q: With `CC(=O)/C=C/C1C(C)=CCCC1(C)C` (stereo not drawn) as the compound, how does the outcome read?
A: inactive

Q: With `O=C(C=Cc1ccccc1)OCCc1ccccc1` as the compound, how does the AC50 read?
A: 58 µM (active)

Q: Which outcome does the source give for `O=C(O)CCCC(=O)O` here?
A: inactive

Q: For `CCCCOC(=O)CCC(C)=O`, which outcome is on record?
A: inactive

Q: Which outcome does the source give for `Nc1ccc(C(=O)OCCCOC(=O)c2ccc(N)cc2)cc1` here?
A: inactive

Q: Which AC50 does the source give for `Nc1ccc(Cl)c(N)c1` here?
A: 73 µM (active)

Q: Which outcome does the source give for `C1CCSC1` here?
A: inactive

Q: For `CCOC(=O)OC(=O)OCC`, which outcome is on record?
A: inactive

Q: With `CN1CCN(C)CC1` as the compound, how does the outcome read?
A: inactive

Q: Which AC50 does the source give for `CCOC(=O)/C=C\C(=O)OCC` here?
A: 82.6 µM (active)

Q: With `O=C1CCCN1C1CCCCC1` as the compound, how does the outcome read?
A: inactive

Q: Which AC50 does the source give for `Oc1ccc(/C=C/c2cc(O)cc(O)c2)cc1` here?
A: 20.6 µM (active)

Q: For `CC=C(C)C(C)=O`, which outcome is on record?
A: inactive
